Results reported in article PMC7862700, “An all-to-all approach to the identification of sequence-specific readers for epigenetic DNA modifications on cytosine”.

What was measured:
Test in all cases: DAPPL (digital affinity profiling via proximity ligation, sequencing); 10 mM Tris-HCl pH 7.5, 50 mM NaCl, 1 mM DTT, 4% glycerol, room temperature, 30 min; GST-TFs on glutathione beads, 16-mer random dsDNA library, 0.1% formaldehyde crosslink after washing; high values mean tight binding
[1] = target: T1, FLI1 (Homo sapiens, UniProt Q01543 1-452); conditions: protein: recombinant; tags: N-terminal GST; dsDNA, one strand shown
T1 sequence: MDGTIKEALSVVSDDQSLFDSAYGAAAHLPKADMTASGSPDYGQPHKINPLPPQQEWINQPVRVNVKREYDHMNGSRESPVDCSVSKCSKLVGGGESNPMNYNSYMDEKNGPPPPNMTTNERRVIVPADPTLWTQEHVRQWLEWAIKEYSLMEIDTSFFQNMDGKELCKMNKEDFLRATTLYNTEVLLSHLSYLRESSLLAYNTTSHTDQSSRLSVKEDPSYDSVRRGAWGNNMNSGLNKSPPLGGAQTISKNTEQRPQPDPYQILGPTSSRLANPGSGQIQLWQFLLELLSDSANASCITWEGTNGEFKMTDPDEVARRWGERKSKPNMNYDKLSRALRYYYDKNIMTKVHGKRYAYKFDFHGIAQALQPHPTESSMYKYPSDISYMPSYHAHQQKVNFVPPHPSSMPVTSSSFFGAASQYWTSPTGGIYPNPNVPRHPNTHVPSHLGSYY
How it was run: (§1)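 The binding signal reported is, for every hexamer, its read frequency for a factor over its read frequency for the tag-only sample. Reads came from pools of yeast-expressed, GST-fused human transcription factors on glutathione beads, barcoded with DNA and mixed with that sample, which were incubated with 200 nmole of a random double-stranded 16-mer DNA library in Tris/NaCl/DTT/glycerol buffer at room temperature for 30 min. After washing, the pools were crosslinked with 0.1% formaldehyde, proximity-ligated with BsaI/T4 ligase for 1 h at 37 °C, PCR-amplified and sequenced on an Illumina NextSeq500.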

[2] = target: T2, ELK1 (Homo sapiens, UniProt P19419 1-428); conditions: protein: recombinant; tags: N-terminal GST; dsDNA, one strand shown
T2 sequence: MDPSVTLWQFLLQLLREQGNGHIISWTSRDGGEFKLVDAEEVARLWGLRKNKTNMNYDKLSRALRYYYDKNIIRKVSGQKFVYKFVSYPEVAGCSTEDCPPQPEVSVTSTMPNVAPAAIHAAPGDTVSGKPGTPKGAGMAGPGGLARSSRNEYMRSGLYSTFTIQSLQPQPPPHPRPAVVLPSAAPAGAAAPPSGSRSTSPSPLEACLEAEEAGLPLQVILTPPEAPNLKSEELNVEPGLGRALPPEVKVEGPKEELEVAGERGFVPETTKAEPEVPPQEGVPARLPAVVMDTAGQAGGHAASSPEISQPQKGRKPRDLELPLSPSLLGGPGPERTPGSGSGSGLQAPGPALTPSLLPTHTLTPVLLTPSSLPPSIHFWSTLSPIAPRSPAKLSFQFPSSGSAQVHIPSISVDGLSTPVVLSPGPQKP
How it was run: as §1

[3] = target: T3, GABPA (Homo sapiens, UniProt Q06546 1-454); conditions: protein: recombinant; tags: N-terminal GST; dsDNA, one strand shown
T3 sequence: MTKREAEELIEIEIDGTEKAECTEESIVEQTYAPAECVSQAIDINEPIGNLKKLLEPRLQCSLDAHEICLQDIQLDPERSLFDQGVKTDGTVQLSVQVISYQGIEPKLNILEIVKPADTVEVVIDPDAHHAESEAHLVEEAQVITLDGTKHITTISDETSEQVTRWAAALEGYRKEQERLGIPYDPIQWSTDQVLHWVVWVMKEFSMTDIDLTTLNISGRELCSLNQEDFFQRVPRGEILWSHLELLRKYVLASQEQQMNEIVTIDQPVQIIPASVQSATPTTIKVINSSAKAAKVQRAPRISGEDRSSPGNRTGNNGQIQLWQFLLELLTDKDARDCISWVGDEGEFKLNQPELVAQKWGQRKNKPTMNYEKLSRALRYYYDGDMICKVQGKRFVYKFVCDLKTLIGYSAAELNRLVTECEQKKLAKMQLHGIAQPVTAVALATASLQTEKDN
How it was run: as §1

[4] = target: T4, ERG (Homo sapiens, UniProt P11308 1-479); conditions: protein: recombinant; tags: N-terminal GST; dsDNA, one strand shown
T4 sequence: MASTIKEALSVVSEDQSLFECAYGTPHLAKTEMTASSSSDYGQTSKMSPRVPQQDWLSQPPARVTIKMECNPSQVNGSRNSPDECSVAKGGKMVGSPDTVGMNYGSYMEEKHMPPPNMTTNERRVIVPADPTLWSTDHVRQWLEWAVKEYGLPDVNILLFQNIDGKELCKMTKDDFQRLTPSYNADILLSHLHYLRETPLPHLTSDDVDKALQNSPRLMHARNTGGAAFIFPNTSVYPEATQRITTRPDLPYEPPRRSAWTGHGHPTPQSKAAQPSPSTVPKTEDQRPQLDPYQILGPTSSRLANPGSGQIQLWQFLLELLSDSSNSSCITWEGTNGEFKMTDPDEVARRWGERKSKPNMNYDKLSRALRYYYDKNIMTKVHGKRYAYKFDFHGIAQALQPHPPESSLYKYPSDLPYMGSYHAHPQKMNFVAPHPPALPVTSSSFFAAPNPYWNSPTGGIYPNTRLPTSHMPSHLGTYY
How it was run: as §1

[5] = target: ELF1 (Homo sapiens, UniProt P32519 1-619); conditions: protein: recombinant; tags: N-terminal GST; dsDNA, one strand shown
How it was run: as §1

[6] = target: T5, EHF (Homo sapiens, UniProt Q9NZC4 1-300); conditions: protein: recombinant; tags: N-terminal GST; dsDNA, one strand shown
T5 sequence: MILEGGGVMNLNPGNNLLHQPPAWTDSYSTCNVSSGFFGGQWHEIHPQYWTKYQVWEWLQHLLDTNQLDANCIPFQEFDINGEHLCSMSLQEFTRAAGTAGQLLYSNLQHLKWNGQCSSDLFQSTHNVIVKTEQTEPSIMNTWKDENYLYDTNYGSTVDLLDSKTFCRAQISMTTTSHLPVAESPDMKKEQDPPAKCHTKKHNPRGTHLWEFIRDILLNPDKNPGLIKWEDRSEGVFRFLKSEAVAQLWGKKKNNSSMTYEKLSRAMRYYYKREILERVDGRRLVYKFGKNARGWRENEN
How it was run: as §1

[7] = target: SPI1 (Homo sapiens, UniProt P17947 1-270); conditions: protein: recombinant; tags: N-terminal GST; dsDNA, one strand shown
How it was run: as §1

[8] = target: SPIB (Homo sapiens, UniProt Q01892 1-262); conditions: protein: recombinant; tags: N-terminal GST; dsDNA, one strand shown
How it was run: as §1

[9] = target: T6, FEV (Homo sapiens, UniProt Q99581 1-238); conditions: protein: recombinant; tags: N-terminal GST; dsDNA, one strand shown
T6 sequence: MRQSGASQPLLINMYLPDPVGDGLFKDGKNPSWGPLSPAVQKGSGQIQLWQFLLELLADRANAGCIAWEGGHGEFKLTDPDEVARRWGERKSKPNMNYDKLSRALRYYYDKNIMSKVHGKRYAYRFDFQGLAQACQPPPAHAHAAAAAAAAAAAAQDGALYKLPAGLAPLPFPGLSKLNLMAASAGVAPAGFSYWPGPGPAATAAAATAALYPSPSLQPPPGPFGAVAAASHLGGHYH
How it was run: as §1

[10] = target: ETV5 (Homo sapiens, UniProt P41161 1-510); conditions: protein: recombinant; tags: N-terminal GST; dsDNA, one strand shown
How it was run: as §1

[11] = target: HSF1 (Homo sapiens, UniProt Q00613 1-529); conditions: protein: recombinant; tags: N-terminal GST; chain copies: 3; dsDNA, one strand shown
How it was run: as §1

[12] = target: ELF4 (Homo sapiens, UniProt Q99607 1-663); conditions: protein: recombinant; tags: N-terminal GST; dsDNA, one strand shown
How it was run: as §1

[13] = target: T7, ELK4 (Homo sapiens, UniProt P28324-2 1-405); conditions: protein: recombinant; tags: N-terminal GST; dsDNA, one strand shown
T7 sequence: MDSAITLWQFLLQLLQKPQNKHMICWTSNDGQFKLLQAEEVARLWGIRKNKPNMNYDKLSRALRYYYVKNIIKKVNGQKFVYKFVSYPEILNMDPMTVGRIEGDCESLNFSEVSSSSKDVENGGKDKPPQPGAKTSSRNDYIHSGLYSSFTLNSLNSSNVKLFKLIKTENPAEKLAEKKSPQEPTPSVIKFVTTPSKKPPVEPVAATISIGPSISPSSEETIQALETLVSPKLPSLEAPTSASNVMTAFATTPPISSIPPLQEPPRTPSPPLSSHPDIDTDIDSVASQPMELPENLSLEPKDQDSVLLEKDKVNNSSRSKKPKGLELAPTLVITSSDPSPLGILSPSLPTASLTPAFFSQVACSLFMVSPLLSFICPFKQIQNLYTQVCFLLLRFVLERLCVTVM
How it was run: as §1

[14] = target: T8, ETV2 (Homo sapiens, UniProt O00321 1-342); conditions: protein: recombinant; tags: N-terminal GST; dsDNA, one strand shown
T8 sequence: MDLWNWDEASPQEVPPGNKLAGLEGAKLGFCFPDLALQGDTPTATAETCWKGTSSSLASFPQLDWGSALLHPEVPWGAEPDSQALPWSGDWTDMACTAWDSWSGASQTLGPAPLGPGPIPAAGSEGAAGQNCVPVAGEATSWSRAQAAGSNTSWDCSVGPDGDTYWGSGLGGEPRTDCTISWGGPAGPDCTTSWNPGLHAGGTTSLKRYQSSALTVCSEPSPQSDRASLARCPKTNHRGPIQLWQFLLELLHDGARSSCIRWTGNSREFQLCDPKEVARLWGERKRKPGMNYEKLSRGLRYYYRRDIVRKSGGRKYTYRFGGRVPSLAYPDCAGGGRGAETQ
How it was run: as §1

[15] = target: T9, ELF3 (Homo sapiens, UniProt P78545 1-371); conditions: protein: recombinant; tags: N-terminal GST; dsDNA, one strand shown
T9 sequence: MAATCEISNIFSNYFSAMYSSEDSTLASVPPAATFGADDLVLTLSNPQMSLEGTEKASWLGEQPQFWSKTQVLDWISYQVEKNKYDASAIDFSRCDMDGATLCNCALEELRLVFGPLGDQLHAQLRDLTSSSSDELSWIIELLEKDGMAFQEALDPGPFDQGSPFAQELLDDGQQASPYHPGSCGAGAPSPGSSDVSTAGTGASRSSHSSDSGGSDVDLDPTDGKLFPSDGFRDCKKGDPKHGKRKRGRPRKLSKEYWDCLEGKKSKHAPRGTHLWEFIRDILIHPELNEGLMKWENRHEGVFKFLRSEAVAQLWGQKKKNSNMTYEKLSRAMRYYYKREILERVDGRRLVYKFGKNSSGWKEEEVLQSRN
How it was run: as §1

[16] = target: ETV1 (Homo sapiens, UniProt P50549 1-477); conditions: protein: recombinant; tags: N-terminal GST; dsDNA, one strand shown
How it was run: as §1

[17] = target: CRX (Homo sapiens, UniProt O43186 1-299); conditions: protein: recombinant; tags: N-terminal GST; dsDNA, one strand shown
How it was run: as §1

Chain of ELF4 (Q99607 whole entry): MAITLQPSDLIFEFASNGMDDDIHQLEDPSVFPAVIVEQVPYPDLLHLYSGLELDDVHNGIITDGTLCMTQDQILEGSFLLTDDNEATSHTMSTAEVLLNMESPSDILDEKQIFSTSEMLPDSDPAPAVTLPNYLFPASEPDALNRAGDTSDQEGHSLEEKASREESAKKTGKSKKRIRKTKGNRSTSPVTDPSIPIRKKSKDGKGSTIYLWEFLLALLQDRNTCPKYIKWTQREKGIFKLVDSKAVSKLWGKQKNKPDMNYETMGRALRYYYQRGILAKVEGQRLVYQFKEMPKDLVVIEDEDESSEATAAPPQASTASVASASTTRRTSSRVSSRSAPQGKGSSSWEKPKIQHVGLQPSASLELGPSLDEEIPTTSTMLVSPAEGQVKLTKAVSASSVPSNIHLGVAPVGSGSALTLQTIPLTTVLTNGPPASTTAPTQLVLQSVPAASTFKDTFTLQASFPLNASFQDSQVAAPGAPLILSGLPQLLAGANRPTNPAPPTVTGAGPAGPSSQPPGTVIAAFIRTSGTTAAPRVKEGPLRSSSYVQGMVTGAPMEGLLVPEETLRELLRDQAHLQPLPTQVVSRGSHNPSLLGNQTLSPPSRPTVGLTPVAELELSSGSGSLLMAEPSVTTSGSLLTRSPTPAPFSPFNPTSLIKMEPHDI
Chain of HSF1 (Q00613 whole entry): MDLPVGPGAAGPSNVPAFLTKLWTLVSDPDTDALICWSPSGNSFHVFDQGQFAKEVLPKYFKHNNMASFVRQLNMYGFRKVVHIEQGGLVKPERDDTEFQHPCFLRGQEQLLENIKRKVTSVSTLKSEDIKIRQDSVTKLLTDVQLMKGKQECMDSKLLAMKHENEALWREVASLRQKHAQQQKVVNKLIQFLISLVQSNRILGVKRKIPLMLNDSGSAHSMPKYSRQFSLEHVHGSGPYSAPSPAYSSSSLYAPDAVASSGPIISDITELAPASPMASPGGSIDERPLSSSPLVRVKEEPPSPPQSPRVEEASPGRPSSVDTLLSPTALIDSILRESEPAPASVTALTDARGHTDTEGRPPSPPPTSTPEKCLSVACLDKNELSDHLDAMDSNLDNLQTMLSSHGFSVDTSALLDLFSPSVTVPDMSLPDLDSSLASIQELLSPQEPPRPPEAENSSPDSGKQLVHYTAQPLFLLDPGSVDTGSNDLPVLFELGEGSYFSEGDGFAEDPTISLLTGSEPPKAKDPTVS
Chain of ETV5 (P41161 whole entry): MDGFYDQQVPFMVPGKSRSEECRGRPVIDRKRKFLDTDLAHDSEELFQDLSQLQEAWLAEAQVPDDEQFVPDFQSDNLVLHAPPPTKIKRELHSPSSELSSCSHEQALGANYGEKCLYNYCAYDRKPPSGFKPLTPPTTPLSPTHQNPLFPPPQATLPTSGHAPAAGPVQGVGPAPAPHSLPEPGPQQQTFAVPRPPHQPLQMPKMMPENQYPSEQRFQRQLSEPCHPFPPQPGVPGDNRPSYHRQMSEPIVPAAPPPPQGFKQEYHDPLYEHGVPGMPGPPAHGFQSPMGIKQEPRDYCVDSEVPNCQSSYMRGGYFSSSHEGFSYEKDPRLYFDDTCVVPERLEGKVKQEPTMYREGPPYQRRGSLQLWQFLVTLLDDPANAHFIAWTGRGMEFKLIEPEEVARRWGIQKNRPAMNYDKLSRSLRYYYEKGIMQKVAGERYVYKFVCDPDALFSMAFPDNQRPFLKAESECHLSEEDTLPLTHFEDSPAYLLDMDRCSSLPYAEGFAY
Chain of ELF1 (P32519 whole entry): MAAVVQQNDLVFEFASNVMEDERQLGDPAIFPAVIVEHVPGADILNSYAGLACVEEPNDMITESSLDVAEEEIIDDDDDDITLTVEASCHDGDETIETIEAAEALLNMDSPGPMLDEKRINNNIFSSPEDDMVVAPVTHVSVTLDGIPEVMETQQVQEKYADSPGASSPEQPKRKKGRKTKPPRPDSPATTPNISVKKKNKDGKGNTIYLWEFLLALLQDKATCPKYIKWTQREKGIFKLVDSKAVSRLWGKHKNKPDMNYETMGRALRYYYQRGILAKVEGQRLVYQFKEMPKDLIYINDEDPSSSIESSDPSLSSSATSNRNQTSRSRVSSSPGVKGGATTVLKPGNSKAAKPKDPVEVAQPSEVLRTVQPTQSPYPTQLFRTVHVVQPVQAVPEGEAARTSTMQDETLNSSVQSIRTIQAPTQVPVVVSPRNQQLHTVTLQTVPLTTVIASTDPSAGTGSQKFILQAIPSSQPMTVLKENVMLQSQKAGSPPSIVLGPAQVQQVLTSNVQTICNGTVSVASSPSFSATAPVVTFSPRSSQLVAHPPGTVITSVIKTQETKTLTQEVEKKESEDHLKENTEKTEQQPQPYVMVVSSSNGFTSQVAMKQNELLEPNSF
Chain of SPIB (Q01892 whole entry): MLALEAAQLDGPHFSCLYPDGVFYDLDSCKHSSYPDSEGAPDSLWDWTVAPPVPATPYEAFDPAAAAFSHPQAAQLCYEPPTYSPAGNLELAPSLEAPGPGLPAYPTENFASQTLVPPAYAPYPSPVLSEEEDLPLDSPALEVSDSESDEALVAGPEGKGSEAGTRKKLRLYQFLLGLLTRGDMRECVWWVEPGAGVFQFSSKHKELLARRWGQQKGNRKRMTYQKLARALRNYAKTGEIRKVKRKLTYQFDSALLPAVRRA
Chain of ETV1 (P50549 whole entry): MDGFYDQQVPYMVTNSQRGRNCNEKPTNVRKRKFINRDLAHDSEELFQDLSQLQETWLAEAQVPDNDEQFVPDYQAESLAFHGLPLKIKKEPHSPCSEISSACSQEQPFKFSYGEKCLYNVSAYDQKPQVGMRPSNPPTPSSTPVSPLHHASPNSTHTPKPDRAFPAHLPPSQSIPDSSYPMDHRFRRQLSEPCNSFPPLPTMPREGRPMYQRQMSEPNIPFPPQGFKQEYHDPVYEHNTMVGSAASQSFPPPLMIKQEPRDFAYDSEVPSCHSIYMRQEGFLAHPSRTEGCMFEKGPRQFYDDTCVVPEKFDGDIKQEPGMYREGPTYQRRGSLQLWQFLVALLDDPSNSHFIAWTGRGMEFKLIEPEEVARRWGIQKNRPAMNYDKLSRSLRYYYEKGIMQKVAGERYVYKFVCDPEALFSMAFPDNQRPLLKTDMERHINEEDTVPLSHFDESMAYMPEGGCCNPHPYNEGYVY
Chain of CRX (O43186 whole entry): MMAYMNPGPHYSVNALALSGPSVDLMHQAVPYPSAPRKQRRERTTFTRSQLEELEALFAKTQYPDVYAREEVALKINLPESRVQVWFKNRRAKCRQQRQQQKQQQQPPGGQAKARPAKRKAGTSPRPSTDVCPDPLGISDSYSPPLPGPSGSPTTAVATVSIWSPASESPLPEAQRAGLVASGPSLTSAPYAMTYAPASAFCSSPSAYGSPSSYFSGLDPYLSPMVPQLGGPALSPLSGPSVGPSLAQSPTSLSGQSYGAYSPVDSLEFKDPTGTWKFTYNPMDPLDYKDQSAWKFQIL

| Sequence | binding signal [1] | binding signal [2] | binding signal [3] | binding signal [4] | binding signal [5] | binding signal [6] | binding signal [7] | binding signal [8] | binding signal [9] | binding signal [10] | binding signal [11] | binding signal [12] | binding signal [13] | binding signal [14] | binding signal [15] | binding signal [16] | binding signal [17] |
| --- | --- | --- | --- | --- | --- | --- | --- | --- | --- | --- | --- | --- | --- | --- | --- | --- | --- |
| TGACGA | 1.06 fold enrichment (6-mer frequency, TF over GST control) | 1.12 fold enrichment (6-mer frequency, TF over GST control) | 1.21 fold enrichment (6-mer frequency, TF over GST control) | 1.07 fold enrichment (6-mer frequency, TF over GST control) | 1.14 fold enrichment (6-mer frequency, TF over GST control) | 1.04 fold enrichment (6-mer frequency, TF over GST control) | 1.03 fold enrichment (6-mer frequency, TF over GST control) | 1.17 fold enrichment (6-mer frequency, TF over GST control) | 1.05 fold enrichment (6-mer frequency, TF over GST control) | 1.13 fold enrichment (6-mer frequency, TF over GST control) | 1.01 fold enrichment (6-mer frequency, TF over GST control) | 1.11 fold enrichment (6-mer frequency, TF over GST control) | 1.18 fold enrichment (6-mer frequency, TF over GST control) | 1.15 fold enrichment (6-mer frequency, TF over GST control) | 1.08 fold enrichment (6-mer frequency, TF over GST control) | 1.04 fold enrichment (6-mer frequency, TF over GST control) |  |
| CCAAAT | 1.02 fold enrichment (6-mer frequency, TF over GST control) | 1.1 fold enrichment (6-mer frequency, TF over GST control) | 1.01 fold enrichment (6-mer frequency, TF over GST control) | 1.1 fold enrichment (6-mer frequency, TF over GST control) | 1.16 fold enrichment (6-mer frequency, TF over GST control) | 1.05 fold enrichment (6-mer frequency, TF over GST control) | 1.09 fold enrichment (6-mer frequency, TF over GST control) | 1.04 fold enrichment (6-mer frequency, TF over GST control) | 1.08 fold enrichment (6-mer frequency, TF over GST control) | 1.06 fold enrichment (6-mer frequency, TF over GST control) | 1.02 fold enrichment (6-mer frequency, TF over GST control) | 1.17 fold enrichment (6-mer frequency, TF over GST control) | 1.04 fold enrichment (6-mer frequency, TF over GST control) |  | 1.11 fold enrichment (6-mer frequency, TF over GST control) |  | 1.18 fold enrichment (6-mer frequency, TF over GST control) |
| TCGATG | 1.04 fold enrichment (6-mer frequency, TF over GST control) | 1.14 fold enrichment (6-mer frequency, TF over GST control) | 1.12 fold enrichment (6-mer frequency, TF over GST control) | 1.06 fold enrichment (6-mer frequency, TF over GST control) | 1.11 fold enrichment (6-mer frequency, TF over GST control) | 1.09 fold enrichment (6-mer frequency, TF over GST control) | 1.17 fold enrichment (6-mer frequency, TF over GST control) | 1.06 fold enrichment (6-mer frequency, TF over GST control) |  | 1.11 fold enrichment (6-mer frequency, TF over GST control) | 1.26 fold enrichment (6-mer frequency, TF over GST control) | 1.2 fold enrichment (6-mer frequency, TF over GST control) | 1.09 fold enrichment (6-mer frequency, TF over GST control) | 1.03 fold enrichment (6-mer frequency, TF over GST control) | 1.1 fold enrichment (6-mer frequency, TF over GST control) | 1.11 fold enrichment (6-mer frequency, TF over GST control) |  |
